This passage reports growth results from PubChem BioAssay (NCI).

Compounds without any hit were thinned out: in the full panel of roughly 83,000, 20% have a hit.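 Assay: single dose, 48 h. Readout: percent growth (0 = no net growth; negative = cell death). Active: <10.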 A number with no mark means an inactive call. Activity calls are given as the source filed them.

Assay in all cases: NCI-60 one-dose screen, 48 h (100 = growth as untreated, 0 = no growth, -100 = all killed)
Common to all, as to settings: 10 µM unless noted

Experiment [1] has as its system T-47D breast.
The test system of experiment [2] is BT-549 breast.
Experiment [3] concerns MDA-MB-435 melanoma.
In experiment [4] the test system is SW-620 colon.
Experiment [5] relates to MCF7 breast.
In experiment [6] the test system is HCT-116 colon.
Experiment [7] has as its system HCC-2998 colon.
The test system of experiment [8] is KM12 colon.

Consider `CCCS(=O)(=O)Nc1cccc(Nc2ncnc3cc(NC(=O)CCl)ccc23)c1Cl`, for which the growth in experiment [1] was -41.8% (active); in experiment [2], -68.2% (active); in experiment [3] it was -46.9% (active); in experiment [4], -33.6% (active); in experiment [5] it was -13% (active); in experiment [6] it was -27.9% (active). Further, the growth in experiment [7] is 4.99% (active); in experiment [8], -32.2% (active).

For the molecule `CNC1=C([N+](=O)[O-])C(c2ccc(OC)cc2)C(C#N)=C(c2ccc[nH]2)O1` (centres undefined), the growth in experiment [1] is 100%; in experiment [2] it was 101%; in experiment [3], 96%; in experiment [4] it was 104%; in experiment [5] it was 86.4%; in experiment [6], 99%. For the same molecule, the results for the growth in experiment [7] and in experiment [8] were 100% and 114%, respectively.

`O=C(Nc1ncc(Cc2cc(C(F)(F)F)ccc2Cl)s1)C(=S)N1CCOCC1`: the growth in experiment [1] is 73.9%; in experiment [2], 99%; in experiment [3], 85.9%; in experiment [4], 93.2%; in experiment [5], 82%; in experiment [6] it was 81.8%. Besides, the growth in experiment [7] is 101%; in experiment [8], 97.7%.

For the molecule `CCOc1ccccc1NC(=O)CCC(=O)OC`, the growth is 88.7% in experiment [1]; 106% in experiment [2]; 102% in experiment [3]; 104% in experiment [4]; 90.4% in experiment [5]; 97.5% in experiment [6]. The growth in experiment [7] was 99.5%; in experiment [8], 100%.

On to `CN1CCN(Cc2ccc(NC(=O)c3cc(C#Cc4cnc(N)c5ncccc45)n(C)n3)cc2C(F)(F)F)CC1`, for which the growth in experiment [1] was 101%; in experiment [2], 117%; in experiment [3], 102%; in experiment [4] it was 88.1%; in experiment [5], 39.7%; in experiment [6], 96.1%. The values for the growth in experiment [7] and in experiment [8] were 128% and 87.8%, respectively.

With `O=C(Nc1ncc(Cc2ccccc2)s1)c1ccc2c(c1)OCCO2`, the growth was 36% in experiment [1]; 36.1% in experiment [2]; -4.27% (active) in experiment [3]; 35.2% in experiment [4]; 10.8% in experiment [5]; 9.23% (active) in experiment [6]. Further, the growth in experiment [7] was 13.3%; in experiment [8] it was 9.34% (active).

For the molecule `CCN1CCN(c2cc(C(=O)Nc3cccc(Nc4ccc5c(OC)cccc5n4)c3)cc(C(F)(F)F)c2)CC1`, the growth in experiment [1] was 11%; in experiment [2], 69.6%; in experiment [3], 1.29% (active); in experiment [4], 3.22% (active); in experiment [5], -45.3% (active); in experiment [6], 24.3%. Moreover, the growth was -53.3% (active) in experiment [7] and -10.3% (active) in experiment [8].

As for `CC(Cc1cccc2ccccc12)C(N)=O` (centres undefined), the growth in experiment [1] was 105%; in experiment [2], 105%; in experiment [3] it was 98.9%; in experiment [4], 108%; in experiment [5] it was 93%; in experiment [6] it was 106%. Also, the growth was 106% in experiment [7] and 110% in experiment [8].

Regarding `CCCCC1=C(Br)C(=O)c2ncccc2C1=O`, the growth in experiment [1] is 71.2%; in experiment [2], 94.4%; in experiment [3], 105%; in experiment [4], 60.2%; in experiment [5], 89.5%; in experiment [6], 62.6%. The growth in experiment [7] is 108%; in experiment [8] it was 96.9%.

As for `CCOC(=O)CC1CSC(N/N=C(/C)c2cccc(C(F)(F)F)c2)=N1` (centres undefined), the growth in experiment [1] was 104%; in experiment [2], 85.6%; in experiment [3], 101%; in experiment [4], 104%; in experiment [5] it was 90.5%; in experiment [6] it was 96.9%. In addition, the growth was 101% in experiment [7] and 97.7% in experiment [8].

Take `Cc1ccc2c(c1)CC(O)CC1C(=O)N(CCO)CC(=O)N21` (centres undefined): the growth in experiment [1] was 93.1%; in experiment [2], 103%; in experiment [3], 106%; in experiment [4], 106%; in experiment [5], 96.8%; in experiment [6] it was 95.9%. Moreover, the growth is 104% in experiment [7] and 105% in experiment [8].

For `CCOC(=O)c1c(C)n2c(=O)cc(C)c3c(OC(C)=O)c(OC(C)=O)cc1c32`, the growth in experiment [1] was 52.7%; in experiment [2], 80.3%; in experiment [3] it was 83.3%; in experiment [4], 34.8%; in experiment [5] it was 62.2%; in experiment [6] it was 23.3%. Further, the growth is 84.4% in experiment [7] and 86.7% in experiment [8].

Turning to `COc1ccc(C2=NN3C(C2)c2cc(Br)ccc2OC3c2ccncc2)cc1` (centres undefined), the growth is 69.1% in experiment [1]; 76.6% in experiment [2]; 92.4% in experiment [3]; 90.7% in experiment [4]; 70.7% in experiment [5]; 76.8% in experiment [6]. Also, the growth in experiment [7] was 105%; in experiment [8], 73%.
